# Calls of active or inactive are those of the source.
# How the values were obtained:
# [1] = optical density shifts of acrAB sulA E. coli – strain DRC41, OD650, 48 h, E. coli filamentation inducer project, primary screen (AID 1152); settings: higher = more signal, called active from +8 up or from −8 down;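 also: E. coli MC1000 strain DRC41 lacking acrAB efflux pump and sulA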
# [2] = probe aLefty1 binding on compound microarray – biochemical, small-molecule microarray, 635/667 nm fluorescence, primary screen (AID 1153); settings: higher = more signal;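 also: score merges spot fluorescence with signal-to-noise ratio from the scanned slide images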
# [3] = plasmodial surface anion channel blockers, osmotic lysis – cell-based, P. falciparum Indochina, OD700, 1 h, primary screen (AID 1154); settings: P. falciparum Indochina infected RBC osmotic lysis, higher = more signal, called active from +8 up or from −8 down
# [4] = plasmodial surface anion channel blockers, osmotic lysis – cell-based, P. falciparum Indochina, OD700, 2 h, primary screen (AID 1155);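 also: lysis reports solute entry through the parasite surface anion channel PSAC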; settings: P. falciparum Indochina infected erythrocytes, higher = more signal, called active from +8 up or from −8 down
# [5] = changes in parasitized red cell lysis, either direction – P. falciparum Indochina, OD700, 3 h, PSAC antagonist project, primary screen (AID 1156); settings: P. falciparum-infected erythrocytes, osmotic lysis, higher = more signal, called active from +8 up or from −8 down
# [6] = plasmodial surface anion channel blockers, osmotic lysis – cell-based, P. falciparum Indochina, OD700, 18 h, primary screen (AID 1157); settings: P. falciparum Indochina infected erythrocytes, osmotic lysis OD700, 18 h; higher = more signal, called active from +8 up or from −8 down
# [7] = S6 kinase pathway phospho-S6 level changes – cell-based, A549, cytoblot, luminescence, serum-stimulated, primary screen (AID 1158); settings: 5 h, higher = more signal;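 also: serum-stimulated A549 lung adenocarcinoma cells; signal is phosphorylated S6 detected by cytoblot immunostaining with HRP secondary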
# [8] = target: NADPH oxidase 2 (Homo sapiens) (UniProt P04839); experiment: compounds shifting NOX2 Amplex Red fluorescence – cell-based, HEK293-NOX2, PMA-stimulated, NOX inhibitor project, primary screen (AID 1159); settings: 45 min, higher = more signal, called active from +8 up or from −8 down; also: test concentration not given here
# Sequence of NADPH oxidase 2 (Homo sapiens) (P04839 whole entry, looked up): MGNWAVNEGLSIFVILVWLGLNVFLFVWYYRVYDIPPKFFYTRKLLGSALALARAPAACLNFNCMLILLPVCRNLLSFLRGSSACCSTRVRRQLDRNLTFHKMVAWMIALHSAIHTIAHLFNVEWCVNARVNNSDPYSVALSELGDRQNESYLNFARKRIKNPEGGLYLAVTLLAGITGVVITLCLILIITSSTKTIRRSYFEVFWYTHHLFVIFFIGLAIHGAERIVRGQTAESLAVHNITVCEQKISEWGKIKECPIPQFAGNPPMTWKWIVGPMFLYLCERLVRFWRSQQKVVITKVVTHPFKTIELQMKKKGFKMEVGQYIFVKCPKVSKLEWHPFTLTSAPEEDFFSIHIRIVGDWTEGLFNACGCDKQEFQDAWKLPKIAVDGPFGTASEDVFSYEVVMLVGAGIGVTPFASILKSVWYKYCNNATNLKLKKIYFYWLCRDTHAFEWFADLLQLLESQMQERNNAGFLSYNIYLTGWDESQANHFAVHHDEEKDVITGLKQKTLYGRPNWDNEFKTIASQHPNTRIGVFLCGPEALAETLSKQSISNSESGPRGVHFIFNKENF
# [9] = target: NADPH oxidase 4 (Homo sapiens) (UniProt Q9NPH5); experiment: compounds shifting NOX4 Amplex Red fluorescence – cell-based, HEK293-NOX4, tetracycline-induced, NOX inhibitor project, primary screen (AID 1160); settings: HEK293-NOX4, Amplex Red H2O2 fluorescence, 45 min; higher = more signal, called active from +8 up or from −8 down
# Sequence of NADPH oxidase 4 (Homo sapiens) (Q9NPH5 whole entry, looked up): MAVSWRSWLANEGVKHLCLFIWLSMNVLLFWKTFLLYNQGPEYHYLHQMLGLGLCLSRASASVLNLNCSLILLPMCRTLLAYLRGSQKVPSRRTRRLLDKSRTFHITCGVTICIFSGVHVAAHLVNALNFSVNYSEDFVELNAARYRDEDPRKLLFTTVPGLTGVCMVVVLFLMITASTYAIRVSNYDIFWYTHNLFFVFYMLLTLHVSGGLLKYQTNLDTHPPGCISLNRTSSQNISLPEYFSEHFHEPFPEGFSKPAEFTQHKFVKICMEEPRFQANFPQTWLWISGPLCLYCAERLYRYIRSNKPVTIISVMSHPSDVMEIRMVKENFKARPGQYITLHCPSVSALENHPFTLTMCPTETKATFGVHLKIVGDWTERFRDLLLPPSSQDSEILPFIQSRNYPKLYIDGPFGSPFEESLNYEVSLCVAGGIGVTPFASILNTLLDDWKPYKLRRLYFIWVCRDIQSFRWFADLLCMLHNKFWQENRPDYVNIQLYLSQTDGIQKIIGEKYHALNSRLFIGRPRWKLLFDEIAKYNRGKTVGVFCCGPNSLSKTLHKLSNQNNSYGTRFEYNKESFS
# [10] = target: NADPH oxidase 5 (Homo sapiens) (UniProt Q96PH1); experiment: compounds shifting NOX5 Amplex Red fluorescence – cell-based, HEK293-NOX5, NOX inhibitor project, primary screen (AID 1161); settings: HEK293-NOX5, ionomycin, 45 min, higher = more signal
# Sequence of NADPH oxidase 5 (Homo sapiens) (Q96PH1 whole entry, looked up): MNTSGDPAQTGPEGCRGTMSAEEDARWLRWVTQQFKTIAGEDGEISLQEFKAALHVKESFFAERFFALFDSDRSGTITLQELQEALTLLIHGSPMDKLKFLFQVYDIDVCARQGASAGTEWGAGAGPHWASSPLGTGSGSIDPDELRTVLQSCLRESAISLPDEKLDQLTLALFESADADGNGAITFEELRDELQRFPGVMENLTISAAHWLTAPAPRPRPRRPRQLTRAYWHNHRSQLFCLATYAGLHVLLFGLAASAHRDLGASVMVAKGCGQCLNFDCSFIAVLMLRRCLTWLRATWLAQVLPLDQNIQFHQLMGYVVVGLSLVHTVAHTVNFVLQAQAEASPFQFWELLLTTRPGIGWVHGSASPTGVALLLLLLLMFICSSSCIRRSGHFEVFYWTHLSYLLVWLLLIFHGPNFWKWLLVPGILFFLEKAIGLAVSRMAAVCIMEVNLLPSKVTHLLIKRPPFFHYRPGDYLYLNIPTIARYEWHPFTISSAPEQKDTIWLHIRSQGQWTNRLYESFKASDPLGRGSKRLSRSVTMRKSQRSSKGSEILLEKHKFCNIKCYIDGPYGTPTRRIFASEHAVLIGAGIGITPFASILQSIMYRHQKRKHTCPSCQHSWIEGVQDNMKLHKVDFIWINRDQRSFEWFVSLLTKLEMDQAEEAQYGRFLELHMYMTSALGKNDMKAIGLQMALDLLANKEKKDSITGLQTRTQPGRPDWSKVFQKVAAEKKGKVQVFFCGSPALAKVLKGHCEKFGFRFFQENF
# [11] = compound effects on lung adenocarcinoma cell viability – A549, calcein-AM fluorescence, 48 h, basal, profiling panel (AID 1162); settings: higher = more signal; also: test concentration not given here
# [12] = compound effects on differentiated 3T3-L1 adipocyte viability – cell-based, 3T3-L1 adipocytes, calcein-AM fluorescence, 48 h, basal, profiling panel (AID 1163); settings: 3T3-L1 adipocytes viability, higher = more signal; also: test concentration not given here
# [13] = compound effects on hepatocellular carcinoma cell viability – HepG2, calcein-AM fluorescence, 48 h, basal, profiling panel (AID 1164); settings: higher = more signal; also: test concentration not given here
# [14] = compound effects on multiple myeloma cell viability – MM1S, calcein-AM fluorescence, 48 h, basal, profiling panel (AID 1165); settings: higher = more signal;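 also: viability of MM1S multiple myeloma cells under basal unstimulated conditions; test concentration not given here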
# [15] = calcein-AM signal in unstimulated myeloma cells – cell-based, calcein-AM fluorescence, 48 h, PK04 Diversity Set, profiling panel (AID 1166); settings: RPMI8226 myeloma viability, higher = more signal;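 also: cells grown under basal conditions without added stimulus; test concentration not given here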
# [16] = JC-1 mitochondrial signal, unstimulated HepG2 cells – cell-based, JC-1 fluorescence, 24 h, 100 nL compound, profiling panel (AID 1167); settings: HepG2 mitochondrial potential, higher = more signal; also: test concentration not given here
# [17] = JC-1 mitochondrial signal, unstimulated adipocytes – cell-based, JC-1 fluorescence, 3T3-L1 adipocytes, 24 h, 100 nL compound, profiling panel (AID 1168); settings: JC-1 mitochondrial fluorescence, higher = more signal, called active from +8 up or from −8 down; also: test concentration not given here
# [18] = JC-1 mitochondrial signal, unstimulated myeloma cells – cell-based, JC-1 fluorescence, RPMI8226, 24 h, 100 nL compound, profiling panel (AID 1169); settings: JC-1 mitochondrial potential fluorescence, higher = more signal; also: test concentration not given here
# [19] = JC-1 mitochondrial signal, unstimulated MM1S myeloma – cell-based, JC-1 fluorescence, 24 h, 100 nL compound, profiling panel (AID 1170); settings: MM1S mitochondrial potential, higher = more signal; also: test concentration not given here
# [20] = resazurin metabolic signal in A549 cells – cell-based, resazurin fluorescence, 24 h, PK04 Diversity Set, profiling panel (AID 1171); settings: A549 viability, higher = more signal, called active from +8 up or from −8 down; also: test concentration not given here
SMILES,z-score [1],composite z-score [2],z-score [3],z-score [4],z-score [5],z-score [6],z-score [7],z-score [8],z-score [9],z-score [10],z-score [11],z-score [12],z-score [13],z-score [14],z-score [15],z-score [16],z-score [17],z-score [18],z-score [19],z-score [20]
COC(=O)C(CC#Cc1ccc2c(c1)[C@]1(C(=O)N2)[C@H](c2ccc(OCCO)cc2)N2[C@H](c3ccccc3)[C@H](c3ccccc3)OC(=O)[C@H]2[C@@H]1C(=O)N1CCc2cc(OC)c(OC)cc2C1)C(=O)OC,-0.339 (inactive),1.08,3.44 (inactive),1.89 (inactive),0.506 (inactive),0.754 (inactive),-0.214,1.13 (inactive),0.632 (inactive),1.96,0.442,1.16,0.578,-0.952,-0.578,-0.156,-0.0627 (inactive),-0.929,-1.11,0.161 (inactive)
COC(=O)[C@@]1(Cc2ccc(OC)cc2)[C@H]2c3cc(C(=O)N4CCCC4)n(Cc4ccc(C)c(F)c4F)c3C[C@H]2CN1C(=O)c1ccccc1,-0.548 (inactive),0.378,3.76 (inactive),0.233 (inactive),0.894 (inactive),1.08 (inactive),0.105,0.705 (inactive),1.23 (inactive),-3.41,0.842,0.0891,0.682,-1.59,-2.66,3.41,-0.411 (inactive),-0.735,-1.51,-0.268 (inactive)
Cc1ccc([C@@H]2C[C@@H](Sc3ccccc3)[C@H](C(=O)O)CN2S(=O)(=O)c2ccc(C)cc2)cc1,-1.07 (inactive),0.481,1.87 (inactive),0.835 (inactive),-1.16 (inactive),0.759 (inactive),-0.512,2.06 (inactive),-1.97 (inactive),-0.41,-0.687,0.154,-0.316,-0.681,-3.33,-1.2,-0.183 (inactive),-0.268,0.928,0.39 (inactive)
O=C(NCCO)C1=C[C@H](Oc2ccccc2I)[C@@H](O)[C@H](N(Cc2ccco2)C(=O)Cc2ccccc2)C1,-0.673 (inactive),0.0752,0.877 (inactive),0.799 (inactive),1.1 (inactive),0.304 (inactive),0.202,1.34 (inactive),0.254 (inactive),0.351,-0.22,1.31,-0.902,0.426,-1.94,-0.217,-0.166 (inactive),-0.084,0.559,-1.35 (inactive)
CCCC[C@@H]1C[C@H]1[C@@H](NC(=O)c1ccccc1)c1ccc(C(=O)OC)cc1,-2.42 (inactive),0.357,12.2 (active),1.91 (inactive),0.57 (inactive),0.643 (inactive),-0.728,-1.14 (inactive),-2.96 (inactive),-0.585,-0.992,-0.334,-0.197,-1.2,-2.68,-2.55,-1.18 (inactive),0.461,-1.12,0.571 (inactive)
COc1ccc(C(=O)Nc2ccc(CN3C(=O)[C@]4(O[C@H](CCO)[C@@H]([Si](C)(C)c5ccc(OC)cc5)[C@@H]4C)c4ccccc43)cc2)cc1,-1.37 (inactive),0.199,5.29 (inactive),2.11 (inactive),-0.205 (inactive),2.12 (inactive),-1.38,-6.37 (inactive),-2.55 (inactive),-1.54,-3.8,-0.0656,-4.64,-2.62,-4.35,-2.72,1.36 (inactive),-1.06,-2.28,-3.79 (inactive)
CN1C(=O)C2C=CC(C(O)C3CC=CCC3)N(N(c3ccccc3)c3ccccc3)C2C1=O (stereo not given),-0.866 (inactive),0.329,0.19 (inactive),1.01 (inactive),-0.255 (inactive),1.29 (inactive),-0.496,-0.625 (inactive),0.21 (inactive),0.224,-0.0631,-1.9,0.125,0.535,-0.785,-0.77,-0.339 (inactive),-0.23,-0.711,-0.501 (inactive)
CCOC(=O)C[C@H]1[C@H](OC(=O)c2ccc(-c3ccccc3)cc2)[C@@H](NC(=O)Cc2ccc(OC)cc2)c2cc(OCCCO)ccc2N1C(=O)c1ccccc1,-0.539 (inactive),0.206,1.84 (inactive),-0.259 (inactive),0.438 (inactive),0.285 (inactive),1.3,-1.43 (inactive),-1.72 (inactive),-0.795,-0.137,0.533,-0.42,0.57,-0.432,1.37,-1.03 (inactive),0.0293,-0.102,-0.657 (inactive)
[N-]=[N+]=Nc1ccccc1[C@H]1OC(c2ccc(OCCCO)cc2)=N[C@@]1(CCS(=O)(=O)c1ccccc1)C(N)=O,0.613 (inactive),0.138,32 (active),28.1 (active),1.48 (inactive),2.16 (inactive),-0.0187,0.178 (inactive),0.067 (inactive),-0.909,0.0833,0.733,0.0844,-0.57,0.0418,-0.93,-0.235 (inactive),-1.07,0.296,0.985 (inactive)
